# From publication PMC11062922 (Nature Chemical Biology, 2023)
# Where two headings read alike, the source gives them in different places.
# Columns and labels:
# Parameters in all cases: species or system human, MV4-11 + K-562 + COLO205 + SK-N-BE2 + OVCAR-8
# CDC42BPG = details: read-out: apparent Kd, n = 1
# CDK9 = details: read-out: apparent Kd, n = 1
# FYN = details: read-out: apparent Kd, n = 1
# IRAK3 = details: read-out: apparent Kd, n = 1
# LYN = details: read-out: apparent Kd; compound concentrations: 100 nM and 1000 nM (sheet 'Samples'), CATDS: 1.4378257714361201E-2; n = 1
# MTOR = details: read-out: apparent Kd, n = 1
# PIK3CG = details: read-out: apparent Kd, compound concentrations: 100 nM and 1000 nM (sheet 'Samples'), n = 1
# TGFBR2 = details: read-out: apparent Kd, n = 1
# PDGFRB = details: read-out: apparent Kd, n = 1
# ROCK1 = details: read-out: apparent Kd, n = 1
# ULK1 = details: read-out: apparent Kd; compound concentrations: 100 nM and 1000 nM (sheet 'Samples'), CATDS: 1.11724420901094E-2; n = 1
# ULK3 = details: read-out: apparent Kd, n = 1
# CDC42BPA = details: read-out: apparent Kd, n = 1
# EPHA1 = details: read-out: apparent Kd; compound concentrations: 100 nM and 1000 nM (sheet 'Samples'), CATDS: 3.2414414086750797E-2; n = 1
# PRKG1 = details: read-out: apparent Kd, n = 1
# CIT = details: read-out: apparent Kd, n = 1
# AXL = details: read-out: apparent Kd; compound concentrations: 100 nM and 1000 nM (sheet 'Samples'), CATDS: 9.0934128648907098E-2; n = 1
# [1] = compound concentrations:100 nM and 1000 nM (sheet 'Samples')
smiles,measurement,setting,value
CCn1c(-c2cccnc2O)nc2cnccc21 [SB-736715],potency estimated from few doses,"CDC42BPG; compound concentrations: 100 nM and 1000 nM (sheet 'Samples'), CATDS: 1.9794934428915799E-2",767 nM
same,potency estimated from few doses,"CDK9; compound concentrations: 100 nM and 1000 nM (sheet 'Samples'), CATDS: 1.2439318728053501E-2",1990 nM
same,potency estimated from few doses,"FYN; compound concentrations: 100 nM and 1000 nM (sheet 'Samples'), CATDS: 1.7018948843541101E-2",1010 nM
same,potency estimated from few doses,"IRAK3; compound concentrations: 100 nM and 1000 nM (sheet 'Samples'), CATDS: 1.50971530533868E-2",1280 nM
same,potency estimated from few doses,LYN,1420 nM
same,potency estimated from few doses,"MTOR; compound concentrations: 100 nM and 1000 nM (sheet 'Samples'), CATDS: 2.4342706030032701E-2",547 nM
same,potency estimated from few doses,PIK3CG; CATDS: 9.1944344631326697E-2,91.6 nM
c1cnn2ncc(-c3ccnc(Nc4ccc5c(c4)OCCO5)n3)c2c1 [GW806290X],potency estimated from few doses,"CDK9; compound concentrations: 100 nM and 1000 nM (sheet 'Samples'), CATDS: 6.9114282023058901E-2",99.5 nM
same,potency estimated from few doses,"TGFBR2; compound concentrations: 100 nM and 1000 nM (sheet 'Samples'), CATDS: 6.1295123324086299E-2",123 nM
O=C(O)C(F)(F)F.O=c1[nH]ccc2nc(N[C@@H]3CCNC3)nc(Nc3ccc4c(c3)S(=O)(=O)CC4)c12 [GSK2181306A],potency estimated from few doses,"PDGFRB; compound concentrations: 100 nM and 1000 nM (sheet 'Samples'), CATDS: 8.63750114385467E-3",1400 nM
same,potency estimated from few doses,PIK3CG; CATDS: 1.1005849922452E-2,648 nM
same,potency estimated from few doses,"ROCK1; compound concentrations: 100 nM and 1000 nM (sheet 'Samples'), CATDS: 8.6334191105918393E-3",1410 nM
same,potency estimated from few doses,ULK1,623 nM
same,potency estimated from few doses,"ULK3; compound concentrations: 100 nM and 1000 nM (sheet 'Samples'), CATDS: 1.2312862576378401E-2",487 nM
COc1cc(Nc2nccc(-c3cnn4ncccc34)n2)cc(OC)c1 [GW801372X],potency estimated from few doses,"CDC42BPA; compound concentrations: 100 nM and 1000 nM (sheet 'Samples'), CATDS: 2.2465917361224799E-2",786 nM
same,potency estimated from few doses,"CDK9; compound concentrations: 100 nM and 1000 nM (sheet 'Samples'), CATDS: 4.3233319898636102E-2",142 nM
same,potency estimated from few doses,"IRAK3; compound concentrations: 100 nM and 1000 nM (sheet 'Samples'), CATDS: 2.51875293793523E-2",553 nM
same,potency estimated from few doses,"PDGFRB; compound concentrations: 100 nM and 1000 nM (sheet 'Samples'), CATDS: 1.5756503418678101E-2",3520 nM
NC(=O)c1cc(-c2ccccc2)cc2c(C3CCNCC3)c[nH]c12 [GSK301362A],potency estimated from few doses,PDGFRB; [1],1630 nM
CC(C)Oc1ccc2c(-c3ccnc(Nc4ccc(N5CCN(C)CC5)cc4)n3)cnn2n1 [GW696155X],potency estimated from few doses,IRAK3; [1],464 nM
same,potency estimated from few doses,PDGFRB; [1],2040 nM
same,potency estimated from few doses,ULK3; [1],290 nM
NS(=O)(=O)c1ccc(N/N=C2\C(=O)Nc3ccc4ncccc4c32)cc1 [GW305178X],potency estimated from few doses,"CDK9; compound concentrations: 100 nM and 1000 nM (sheet 'Samples'), CATDS: 4.6560668202509002E-2",1210 nM
O=C1N=C(NCc2ccccc2Br)S/C1=C\c1ccc2ncccc2c1 [RO4506918-000],potency estimated from few doses,"CDC42BPG; compound concentrations: 100 nM and 1000 nM (sheet 'Samples'), CATDS: 7.9298685313138301E-2",1370 nM
CCC(CC)(CC)n1cnc2c(N)ncnc21 [SKF-97620],potency estimated from few doses,EPHA1,828 nM
same,potency estimated from few doses,"MTOR; compound concentrations: 100 nM and 1000 nM (sheet 'Samples'), CATDS: 6.0851943016667201E-2",220 nM
same,potency estimated from few doses,PIK3CG; CATDS: 3.56480592193908E-2,658 nM
same,potency estimated from few doses,"ROCK1; compound concentrations: 100 nM and 1000 nM (sheet 'Samples'), CATDS: 2.49048423205754E-2",1780 nM
COc1cc[nH]c1/C=C1\C(=O)Nc2ccc(F)c(C#C[C@@H](O)[C@@H](N)[C@@H](C)O)c21 [RO0283120-000],potency estimated from few doses,CDK9; [1],1130 nM
same,potency estimated from few doses,TGFBR2; [1],1600 nM
O=C1N=C(N[C@H](CO)c2ccccc2)S/C1=C\c1ccc2ncccc2c1 [RO4554339-000],potency estimated from few doses,"CDC42BPA; compound concentrations: 100 nM and 1000 nM (sheet 'Samples'), CATDS: 8.0851127030257999E-2",2180 nM
Cn1cc(C2=C(c3ccc(OC[C@@H](O)CO)cc3)C(=O)NC2=O)c2ccccc21 [RO3208546-000],potency estimated from few doses,"MTOR; compound concentrations: 100 nM and 1000 nM (sheet 'Samples'), CATDS: 4.7243035246753197E-2",730 nM
COc1cc[nH]c1/C=C1\C(=O)Nc2ccc([N+](=O)[O-])c(N3CC[C@@H](O)C3)c21 [RO0504985-000],potency estimated from few doses,"CDK9; compound concentrations: 100 nM and 1000 nM (sheet 'Samples'), CATDS: 3.1258790077652497E-2",1620 nM
same,potency estimated from few doses,"PDGFRB; compound concentrations: 100 nM and 1000 nM (sheet 'Samples'), CATDS: 3.1166812666601599E-2",1640 nM
same,potency estimated from few doses,"TGFBR2; compound concentrations: 100 nM and 1000 nM (sheet 'Samples'), CATDS: 3.2384825488945002E-2",1410 nM
Cl.Cl.NCC(NCc1ccc(-c2ccnc3[nH]ccc23)s1)c1ccccc1.NCC(NCc1ccc(-c2ccnc3[nH]ccc23)s1)c1ccccc1 (centres unmarked) [GSK1321565A],potency estimated from few doses,PRKG1; [1],1060 nM
CC(C)(CO)CNC(=O)c1ccc2c(c1)/C(=N/Nc1ccc(S(N)(=O)=O)cc1)C(=O)N2 [GW301784X],potency estimated from few doses,TGFBR2; [1],822 nM
NS(=O)(=O)c1cccc(-c2ccc3c(NC(=O)C4CC4)n[nH]c3c2)c1 [SB-741905],potency estimated from few doses,"MTOR; compound concentrations: 100 nM and 1000 nM (sheet 'Samples'), CATDS: 0.166958544620607",626 nM
CCn1c(-c2nonc2N)nc2cncc(C(=O)N3CC[C@H](N)C3)c21.Cl [SB-772077-B],potency estimated from few doses,CDC42BPA; [1],1170 nM
same,potency estimated from few doses,CIT; [1],1450 nM
same,potency estimated from few doses,PRKG1; [1],95.9 nM
O=C1N=C(NCCc2ccccc2Cl)S/C1=C\c1ccc2ncccc2c1 [RO4498484-000],potency estimated from few doses,"CDC42BPA; compound concentrations: 100 nM and 1000 nM (sheet 'Samples'), CATDS: 5.5434431749678797E-2",2450 nM
CC(C)N1CC(=O)N(C)c2cnc(Nc3cccc(S(=O)(=O)CCN4CCOCC4)c3)nc21 [BI00009348],potency estimated from few doses,PIK3CG; CATDS: 0.22323444695651501,109 nM
COc1cc2ncn(-c3cc(OCc4ccccc4S(C)(=O)=O)c(C#N)s3)c2cc1OC [GSK319347A],potency estimated from few doses,AXL,1240 nM
Cl.Cl.NC[C@H](CC1CCCCC1)NC(=O)c1ccc(-c2ccnc3[nH]ccc23)s1.NC[C@H](CC1CCCCC1)NC(=O)c1ccc(-c2ccnc3[nH]ccc23)s1 [GSK1581428A],potency estimated from few doses,CDC42BPA; [1],28.9 nM
same,potency estimated from few doses,PRKG1; [1],41.4 nM
same,potency estimated from few doses,ROCK1; [1],29.2 nM
Cl.Cl.NCC(NC(=O)c1cc(-c2ccnc3[nH]ccc23)cs1)c1ccccc1.NCC(NC(=O)c1cc(-c2ccnc3[nH]ccc23)cs1)c1ccccc1 (centres unmarked) [GSK1229959A],potency estimated from few doses,"CDC42BPA; compound concentrations: 100 nM and 1000 nM (sheet 'Samples'), CATDS: 7.2504197887005906E-2",15.3 nM
same,potency estimated from few doses,"CDC42BPG; compound concentrations: 100 nM and 1000 nM (sheet 'Samples'), CATDS: 9.9615433098280207E-2",8.8 nM
same,potency estimated from few doses,"CDK9; compound concentrations: 100 nM and 1000 nM (sheet 'Samples'), CATDS: 1.9893156316103101E-2",801 nM
same,potency estimated from few doses,"CIT; compound concentrations: 100 nM and 1000 nM (sheet 'Samples'), CATDS: 3.2542810657946203E-2",113 nM
same,potency estimated from few doses,"PRKG1; compound concentrations: 100 nM and 1000 nM (sheet 'Samples'), CATDS: 9.38640843647673E-2",9.7 nM
same,potency estimated from few doses,"ROCK1; compound concentrations: 100 nM and 1000 nM (sheet 'Samples'), CATDS: 0.109953475811368",7.53 nM
NS(=O)(=O)c1ccc(NC=C2C(=O)Nc3ccc4ncsc4c32)cc1 [GW589933X],potency estimated from few doses,"CDK9; compound concentrations: 100 nM and 1000 nM (sheet 'Samples'), CATDS: 2.7445436907685701E-2",414 nM
same,potency estimated from few doses,"PDGFRB; compound concentrations: 100 nM and 1000 nM (sheet 'Samples'), CATDS: 2.1122847549312301E-2",826 nM
NS(=O)(=O)c1ccc(N/C=C2\C(=O)Nc3ccc4ncsc4c32)cc1 [GW297361X],potency estimated from few doses,"CDK9; compound concentrations: 100 nM and 1000 nM (sheet 'Samples'), CATDS: 3.67324795233104E-2",1040 nM
CCn1c(-c2nonc2N)nc2cncc(Br)c21 [SB-738004],potency estimated from few doses,CDC42BPA; [1],2130 nM
same,potency estimated from few doses,CDK9; [1],1120 nM
same,potency estimated from few doses,ROCK1; [1],181 nM
Cc1occc1-c1nc(N)c(OC[C@@H](N)Cc2c[nH]c3ccccc23)cc1-c1cc2c(C)n[nH]c2cn1 [GSK1660450B],potency estimated from few doses,CDC42BPA; [1],34.6 nM
same,potency estimated from few doses,CDC42BPG; [1],65.4 nM
same,potency estimated from few doses,CIT; [1],135 nM
Cc1cccc(-c2cc(-c3c[nH]nc3-c3ccccn3)ccn2)c1 [GW679395X],potency estimated from few doses,FYN; [1],1290 nM
same,potency estimated from few doses,MTOR; [1],501 nM
same,potency estimated from few doses,ULK3; [1],1450 nM
